Screens (PubChem)
RORgamma inh: blocks mouse ROR gamma transcriptional activity | Drosophila S2 Gal4-RORgamma UAS-luciferase reporter, 20 h | actives 5.4% (n = 310,000) | Potency, µM (highest dose often 53.6 µM), actives largely listed as inhibitors; further: nearly all actives have a fitted effect of over 60% in size
Target sequence (P51450 whole entry, looked up, the tested form may be a part): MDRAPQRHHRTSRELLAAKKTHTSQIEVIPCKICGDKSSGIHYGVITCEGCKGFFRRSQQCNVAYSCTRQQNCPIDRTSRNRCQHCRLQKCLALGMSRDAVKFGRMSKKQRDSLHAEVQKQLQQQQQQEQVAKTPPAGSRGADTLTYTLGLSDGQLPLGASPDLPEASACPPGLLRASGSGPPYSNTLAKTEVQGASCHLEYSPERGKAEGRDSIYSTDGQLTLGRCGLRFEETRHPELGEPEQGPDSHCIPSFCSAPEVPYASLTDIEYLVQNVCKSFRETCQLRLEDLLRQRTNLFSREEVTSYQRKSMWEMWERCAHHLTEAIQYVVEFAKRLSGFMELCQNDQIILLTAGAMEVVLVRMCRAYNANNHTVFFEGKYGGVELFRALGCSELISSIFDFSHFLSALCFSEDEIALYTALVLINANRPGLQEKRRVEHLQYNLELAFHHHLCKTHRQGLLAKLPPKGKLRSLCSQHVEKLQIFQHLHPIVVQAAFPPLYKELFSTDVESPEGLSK
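Compounds are pin-transferred onto Drosophila Schneider cells expressing a copper-inducible Gal4–ROR gamma transactivation domain fusion. After 1 hr, copper sulfate is added to 700 uM final; luciferase is read 20 hr later.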
CtBP-E1A inh: inhibitors of CtBP/E1A interaction. actives 0.49% (n = 340,000). AlphaScreen GST-E1A/His-CtBP binding, 1536-well; active compounds read low. activity change, % (concentration not given with the values); in the data active means activity change below about -65%; inconclusive means mostly about -30% to -63%
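AlphaScreen with 125 nM GST-E1A and 125 nM His-CtBP (5X stocks) in Tris pH 8.0, 300 mM NaCl, BSA, Tween 20, TCEP. Compounds preincubated 2 h at 37 deg C, then glutathione donor/nickel acceptor beads added for 1 h at 37 deg C in dark.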
Six1-Eya2 blk: inhibitors of human Six1/Eya2 interaction; Q15475+O00167; AlphaScreen GST-Six1/His-Eya2 binding, biochemical; active compounds read low; activity change, % (concentration not given with the values); actives 0.56% (n = 360,000); AID 651725; in the data active means activity change below about -65%; inconclusive means mostly about -30% to -63%
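GST-Six1 + His-Eya2 (5X stock: 250/500 nM); Tris pH 8.0, 300 mM NaCl, 0.05% BSA, 0.02% Tween 20; GSH donor/Ni acceptor beads; 1 h 37 °C dark; AlphaScreen readout.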
p53 reactivator: mutant p53 re-activation in reporter cells. H1299 p53-A138V BP100-luciferase reporter, luminescence, 24 h. AID 504706. Potency, µM (top dose mostly 92.2 µM), usual class: activators. actives 0.063% (n = 320,000); further: nearly all actives have a fitted effect of over 45% in size
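H1299 (p53-null), stable ts p53-A138V + BP100-Luc; 1000 cells/well, Opti-MEM/10% FBS; cpd 4 pt, 1:5; 24 h, 37 deg C, 5% CO2; detection reagent 10 min RT; luminescence.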
Gal4-VP16 FLuc: Gal4-VP16 reporter inhibition counter-screen; Potency, µM (top dose mostly 53.6 µM), most hits filed as inhibitors; actives 3.5% (n = 310,000); AID 2546; Drosophila S2 Gal4-VP16 UAS-luciferase, luminescence, 20 h;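 further: Gal4-VP16 expression switched on by copper sulfate through the metallothionein promoter; nearly all actives have a fitted effect of over 50% in size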
A number is an active result; . = inactive; ? = inconclusive; / = no result given; [ ] = another dose, or the depositor's remark. This is a sample that favours compounds with a hit; in the whole collection about 5.4% have one here. Unless noted, the call rests on the fitted dose curve; in most records, active means well fitted curve in the direction sought with a large enough effect; inconclusive means small, poorly fitted or top-dose-only effect, or another doubt; inactive means no such curve, though single readings can be large; an effect the other way counts as inactive or inconclusive.

SMILES	RORgamma inh	CtBP-E1A inh	Six1-Eya2 blk	p53 reactivator	Gal4-VP16 FLuc
NS(=O)(=O)c1ccc(CCNCc2cc(Cl)ccc2OCc2ccccc2)cc1	?	.	.	/	?
Cc1ccc(-n2ncc(Br)c(Br)c2=O)cc1	5.01µM	.	.	.	2.82µM
O=C(NC1=NCCS1)C1CC2CCC1C2 (stereo not drawn)	?	.	.	.	.
Cc1ccc(NC(=O)CN(C)S(=O)(=O)c2cccs2)cc1C	?	.	.	?	7.9µM
COc1ccc(/C(C)=N/N2C(C)CCCC2C)c(OC)c1 (stereo not drawn)	13µM	.	.	.	?
Cc1ccsc1/C=N/NC(=O)c1cccs1	10µM	.	.	?	12.6µM
CNC(=S)NNC(=O)c1sc2cc(C(F)(F)F)cnc2c1-c1ccccn1	1.1µM	.	.	.	.
O=C(NCc1ccc(F)cc1)C1CCCN(C(=O)NCc2ccccc2)C1 (stereo not drawn)	.	.	.	.	.
Cc1ccc(C(=O)NC(=S)NCCCN2CCOCC2)cc1	18µM	.	.	.	.
C[C@@H](NC(=O)c1nc[nH]c1C(=O)NCC(=O)OCc1ccccc1)c1ccccc1	8.9µM	.	.	/	?
CCCCn1c(-c2csc(C(C)C)c2)n[nH]c1=S	4µM	.	.	.	?
CCOc1ccc(Nc2nc3ccccc3c(=O)s2)cc1	3.98µM	.	.	.	?
NS(=O)(=O)c1ccc(CCNC(=O)NC2(C(F)(F)F)Oc3ccccc3O2)cc1	11.2µM	.	.	?	?
Cc1ccc(NC(=O)C(=Cc2ccc(C(=O)O)cc2)C(=O)Nc2ccc(C)cc2C)c(C)c1	15.8µM	.	.	.	?
O=C(/C=C/c1ccccc1Cl)NCc1ccco1	.	.	.	.	.
O=[N+]([O-])c1ccc(NN=Cc2ccc(O)cc2)nc1	/	.	.	/	/
CC(=O)Nc1ccc(/C=N/Nc2nc3ccccc3[nH]2)cc1	?	/	.	?	.
CC1CCC2(C(=O)O)CCC3(C)C(=CCC4C3(C)CCC3[C@@]4(C)CC(O)C(O)[C@@]3(C)CO)C2C1C (stereo partly drawn)	.	/	/	/	.
CCC(CC)C(C(=O)NCc1ccccc1)N1CCN(CCN2CCOCC2)CC1 (stereo not drawn)	/	.	.	/	/
NNC(=O)c1cc(-c2cccs2)nc2ccccc12	20µM	/	.	.	.
C=C[C@H](C)[C@](C)(O)c1ccccc1	.	/	/	/	.
COc1c(Br)cc(Br)cc1/C=N/NC(=O)c1ccncc1	14.1µM	.	.	.	.
CC(C)C(NC(=O)c1ccc2c(c1)OCCO2)c1nc2ccccc2[nH]1 (stereo not drawn)	.	.	.	.	.
S=C(Nc1ccc2nccnc2c1)N1CCOCC1	.	.	.	.	?
COc1cccc(/C=N/NC(=O)C(=O)NCc2ccco2)c1O	4µM	-97	-89	.	6.3µM
SMILES	RORgamma inh	CtBP-E1A inh	Six1-Eya2 blk	p53 reactivator	Gal4-VP16 FLuc
Cc1cccc(C)c1NC(=O)C(c1ccncc1)n1c(=O)c(-c2ccccc2)nc2ccccc21 (stereo not drawn)	/	.	.	/	/
O=C(O)c1ccc(C(=O)c2cc([N+](=O)[O-])cc([N+](=O)[O-])c2)cc1	/	.	.	/	/
O=C(Nc1ccccn1)c1ccc2ccccc2c1O	?	.	.	/	13µM
CC(NC(=O)c1ccccc1)C(=O)NC1=NCCS1 (stereo not drawn)	.	.	.	.	.
O=C(O)C1CCc2nc(NCc3ccccc3)nc(NCc3ccccc3)c2C1 (stereo not drawn)	/	.	.	/	/
COc1cc(OC)c(OC)cc1/C=N/N(C)c1ccccc1	.	?	-66	.	.
Cc1ccc(OCC(=O)NNC(=O)c2ccc(NC(=O)C3CC3)cc2)c(C)c1	?	.	.	.	.
Cc1cccc(C)c1NC(=O)C(c1ccncc1)N1CCN(CCN(C)C)CC1 (stereo not drawn)	/	.	.	/	/
CCCCCCCCCCCC	.	/	/	/	.
COc1ccc(-n2c(=S)[nH]c3c(sc(=S)n3-c3ccccc3)c2=O)c(OC)c1	.	.	.	.	.
O=C(O)/C=C/C(=O)Nc1ccccc1C(=O)OCC(=O)c1ccc2c(c1)OCCO2	7.9µM	.	.	.	8.9µM
Cc1cc(C(=O)N/N=C/c2cccc(OC(=O)c3cccc(Br)c3)c2)n[nH]1	.	.	.	.	.
C=C(C)CNC(=S)N/N=C/c1ccc(N2CCOCC2)cc1	2µM	.	.	.	5µM
CCN(C(=S)NC(=O)C1CCCC1)C1CCCCC1	4.47µM	.	.	.	?
CCCCOc1cccc(NC(=O)CSc2nncn2C)c1	.	.	.	.	.
O=C(COc1ccc2ccccc2c1)NCC(=O)N/N=C/c1ccco1	.	.	.	.	.
COc1ccccc1N/N=C/c1c(CO)cnc(C)c1O	.	.	.	.	.
COc1cccc(NC(=S)NCc2cccs2)c1	10µM	.	.	.	?
Cc1ccccc1C(=O)NC(=S)Nc1ccc(N2CCOCC2)cc1	20µM	.	.	.	?
NNc1nccc(Nc2ccccc2C(=O)O)n1	.	-67	-90	.	.
C[C@@H]1CN([C@H](C)CO)C(=O)CCCn2nncc2CO[C@H]1CN(C)Cc1ccc(C(F)(F)F)cc1	/	.	.	/	/
COC(=O)c1cc(=O)n(CCc2ccc(OC)cc2)c(=Nc2ccc(F)c(Cl)c2)s1	.	.	.	.	.
COc1ccc(C2=NOC(C)(c3nnc(-c4ccncc4)o3)C2)cc1 (stereo not drawn)	/	/	.	/	/
S=C(NCCc1ccccc1)N/N=C/C1CCCCC1	1.4µM	/	/	.	5.6µM
O=C(NC(=S)NCc1cccnc1)c1cc2ccccc2o1	12.6µM	.	.	.	.
SMILES	RORgamma inh	CtBP-E1A inh	Six1-Eya2 blk	p53 reactivator	Gal4-VP16 FLuc
Cc1ccc(NC(=O)c2ccc(Cl)c(N3C(=O)C=CC3=O)c2)cc1	7.9µM	.	.	.	3.2µM
CC(C)[C@H](NC(=O)CCCn1nnc2ccccc2c1=O)C(=O)O	.	.	.	.	.
COc1cccc(NC(=S)Nc2ccc(O)cc2)c1	.	.	.	.	.
C[C@H]1[C@H](C)CC[C@]2(C(=O)O)CC[C@]3(C)C(=CC[C@@H]4[C@@]5(C)C[C@@H](O)[C@H](O)C(C)(C)[C@@H]5CC[C@]43C)[C@H]12	10µM	/	.	.	?
O=C(N/N=C/c1cc(Br)ccc1O)c1ccccc1Cl	0.562µM	-79.1	-88.0	.	2.51µM
CCCCNC(=O)Cn1nc(Cc2ccncc2)c2ccccc2c1=O	.	/	.	.	.
O=C(CSc1ccc(-c2ccccn2)nn1)c1ccc(F)cc1	.	.	.	?	.
CCN(CC)c1ccc(N=Cc2cc(Br)ccc2O)cc1	17.8µM	.	?	.	?
O=C/C=C/c1ccc(O)cc1	.	/	/	/	.
